These results are taken from PubChem BioAssay (NCATS).

Molecules are shown by their SMILES. For some assays here: Measured potencies and affinities stand elsewhere. Active and inactive are the calls of the source.

The conditions of the first test: Ebola virus entry reporter assay, green channel fluorescence. On the technique in general: Reporter assays use an easily measured gene product as a stand-in for the process of interest.
With `O=C1CC[C@@]2(O)[C@H]3Cc4ccc(O)c5c4[C@@]2(CCN3CC2CC2)[C@H]1O5`, the result was inactive.

Turning to `O=NN(CCCl)C(=O)NCCCl`, the outcome was inactive.

As to `O=NN(CCCl)C(=O)NC1CCCCC1`, the compound was called inactive.

As to `CCN(C)C(=O)Oc1cccc([C@H](C)N(C)C)c1`, the call was inactive.

In the case of `OC(Cn1cncn1)(Cn1cncn1)c1ccc(F)cc1F`, the compound was called inactive.

On to `O=C(OC1C[C@H]2CC[C@@H](C1)[N+]21CCCC1)C(O)(c1ccccc1)c1ccccc1` (some centres undefined), for which the compound was classed as inactive.

The conditions of a further test: Ebola virus entry cell assay, ratio channel.
Consider `CC1(C)S[C@@H]2[C@H](NC(=O)Cc3ccccc3)C(=O)N2[C@H]1C(=O)O` (tested in a mixture with another compound), for which the outcome was inactive.

With `C[n+]1ccccc1/C=N/O`, the result was inactive.

For `CN(CCOc1ccc(NS(C)(=O)=O)cc1)CCc1ccc(NS(C)(=O)=O)cc1`, the outcome was inactive.

With `CC(=O)CCCCn1c(=O)c2c(ncn2C)n(C)c1=O`, the outcome was inactive.

As to `Cc1cn([C@H]2C=C[C@@H](CO)O2)c(=O)[nH]c1=O`, the result was inactive.

With `CCCCCOC(=O)Nc1nc(=O)n([C@@H]2O[C@H](C)[C@@H](O)[C@H]2O)cc1F`, the outcome was inactive.

Turning to `COc1ccc(-c2cc(=S)ss2)cc1`, the result was inactive.

As for `CC(C)NCC(O)c1ccc(O)c(O)c1` (centres undefined), the outcome was inactive.

Turning to `CC1(C)O[C@@H]2[C@@H](CO[C@@]3(COS(N)(=O)=O)OC(C)(C)O[C@@H]23)O1`, the outcome was inactive.

Turning to `CN(C)c1nc(N(C)C)nc(N(C)C)n1`, the outcome was inactive.

With `C[C@H]1O[C@H](O[C@H]2[C@H](O)[C@@H](O)[C@@H](O[C@H]3[C@H](O)[C@@H](O)[C@H](O)O[C@@H]3CO)O[C@@H]2CO)[C@H](O)[C@@H](O)[C@@H]1N[C@H]1C=C(CO)[C@@H](O)[C@H](O)[C@H]1O`, the result was inactive.

Take `N[C@@H](Cc1cc(I)c(Oc2cc(I)c(O)c(I)c2)c(I)c1)C(=O)O`: the outcome was inactive.

Take `CC(=O)O[C@]1(C(C)=O)CC[C@H]2[C@@H]3C=C(C)C4=CC(=O)CC[C@]4(C)[C@H]3CC[C@@]21C`: the outcome was inactive.

For the compound `COc1nc(N)nc2c1ncn2[C@@H]1O[C@H](CO)[C@@H](O)[C@@H]1O`, the outcome was inactive.

Turning to `CCOc1ccc2ccccc2c1C(=O)N[C@@H]1C(=O)N2[C@@H]1SC(C)(C)[C@@H]2C(=O)O`, the outcome was inactive.

`O=c1n(CCCN2CCN(c3cccc(Cl)c3)CC2)nc2ccccn12`: the outcome was inactive.

For the compound `CC(=O)N(O)CCCCCNC(=O)CCC(=O)N(O)CCCCCNC(=O)CCC(=O)N(O)CCCCCN`, the result was inactive.

Consider `CN(C)CCc1c[nH]c2ccc(CS(=O)(=O)N3CCCC3)cc12`, for which the outcome was inactive.

In the case of `Nc1nc(=S)c2[nH]cnc2[nH]1`, the outcome was inactive.

`NC(=O)NO`: the outcome was inactive.

As for `O=C1CC[C@@]2(O)[C@H]3Cc4ccc(O)c5c4[C@@]2(CCN3CC2CC2)[C@H]1O5`, the result was inactive.

Take `CC(C)(O)c1ccccc1CC[C@@H](SCC1(CC(=O)O)CC1)c1cccc(/C=C/c2ccc3ccc(Cl)cc3n2)c1`: the outcome was inactive.

As for `COc1c(C)c2c(c(O)c1C/C=C(\C)CCC(=O)O)C(=O)OC2`, the result was inactive.

Regarding `Cc1ccc(C(=O)c2cc(O)c(O)c([N+](=O)[O-])c2)cc1`, the outcome was inactive.

Take `NS(=O)(=O)Cc1noc2ccccc12`: the outcome was inactive.

Regarding `COC(c1ccccc1)(c1ccccc1)[C@H](Oc1nc(C)cc(C)n1)C(=O)O`, the outcome was inactive.

For the compound `Nc1ncn([C@@H]2O[C@H](CO)[C@@H](O)[C@H]2O)c(=O)n1`, the result was inactive.

For the compound `COc1cc2c(cc1OC)[C@@H]1CC(=O)[C@@H](CC(C)C)CN1CC2`, the outcome was inactive.

Consider `Cc1cc(C)cc(OCC2CNC(=O)O2)c1` (centres undefined), for which the outcome was inactive.

Consider `O=NN(CCCl)C(=O)NCCCl`, for which the outcome was inactive.

Regarding `CCCN(CCC)S(=O)(=O)c1ccc(C(=O)O)cc1`, the outcome was inactive.

Consider `O=NN(CCCl)C(=O)NC1CCCCC1`, for which the result was inactive.

Consider `CCN(C)C(=O)Oc1cccc([C@H](C)N(C)C)c1`, for which the outcome was inactive.

Take `OC(Cn1cncn1)(Cn1cncn1)c1ccc(F)cc1F`: the outcome was inactive.

`CNS(=O)(=O)CCc1ccc2[nH]cc(C3CCN(C)CC3)c2c1`: the result was inactive.

Consider `C=C(c1ccc(C(=O)O)cc1)c1cc2c(cc1C)C(C)(C)CCC2(C)C`, for which the outcome was inactive.

In the case of `CCCN[C@H]1CCc2nc(N)sc2C1`, the outcome was inactive.

Turning to `O=C(OC1C[C@H]2CC[C@@H](C1)[N+]21CCCC1)C(O)(c1ccccc1)c1ccccc1` (some centres undefined), the outcome was inactive.
